High-throughput results from PubChem.
Only some compounds are listed: those with a hit (about 4.8% of all), similar ones and a draw of the others.
ssDAF12 agonist: S. stercoralis DAF-12 nuclear receptor activators, primary screen, cell-based, luminescence, HEK293, GRIP1 co-expression, lit1-tk-luc; AID 652126, 2013; activation, % at 6.8 µM; 370,000 tested, 1% active; HEK293 ssDAF-12/GRIP1 lit1-tk-luc reporter; % of 3 µM dafachronic acid response;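 active = activation above the mean over all tested compounds plus 3 SD, cut at about 0.9% in these data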;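 also: 0% = DMSO-only wells and 100% = 3 µM delta7-dafachronic acid wells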
hcDAF-12 act: H. contortus DAF-12 nuclear receptor activators, primary screen, cell-based, luminescence, HEK293, lit1-tk-luc reporter. HEK293 hcDAF-12 lit1-tk-luc reporter; 0% DMSO, 100% Δ7-dafachronic acid. activation, % at 6.8 µM. 370,000 tested, 1.4% active. AID 652067, 2013;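 active = activation above the mean of all tested compounds plus 3 SD, cut at about 5.5% in these data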;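 also: 100% = response to 3 µM Δ7-dafachronic acid high control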
DAX1 inh-1: DAX1 (NR0B1) inhibitors, primary screen, cell-based, HEK293, Gal4-DAX1, luciferase luminescence | Nuclear receptor subfamily 0 group B member 1 (Homo sapiens), P51843 | HEK293 Gal4-DAX1 luciferase reporter | inhibition, % at 6.75 µM | 340,000 tested, 0.99% active | AID 504766, 2011;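 active = inhibition above the mean over all tested compounds plus 3 SD, cut at about 4.2% in these data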;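 also: 0% = DAX1-transfected cells with DMSO and 100% = empty-vector control cells with DMSO; inhibition shows as a rise in luminescence from relieved DAX1 repression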
Target sequence (P51843 207-470 limits assumed): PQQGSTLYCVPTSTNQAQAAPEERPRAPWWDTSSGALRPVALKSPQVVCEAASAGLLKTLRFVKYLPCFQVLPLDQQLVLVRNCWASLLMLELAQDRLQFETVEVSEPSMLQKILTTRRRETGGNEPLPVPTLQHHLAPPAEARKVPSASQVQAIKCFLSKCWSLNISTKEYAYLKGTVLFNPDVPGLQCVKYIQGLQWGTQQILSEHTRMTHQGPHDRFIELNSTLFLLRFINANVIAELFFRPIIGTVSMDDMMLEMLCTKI
SMARCA2 activ: SMARCA2 (BRM) function activators, primary screen, cell-based, luminescence, high throughput; MG213 cells, MMTV-luciferase reporter, dexamethasone, overnight; activation, % at 9.1 µM; 370,000 tested, 1% active; AID 652017, 2013; in the data active = activation above about 7.8%;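 also: 0% = vehicle wells and 100% = reference activator wells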
DAX1 inh-2: DAX1 (NR0B1) inhibitors on StAR promoter, primary screen, cell-based, luminescence, SF-1 (NR5A1), full-length DAX-1; HEK293T StAR-luciferase reporter, SF-1/DAX-1 repression relief; inhibition, % at 6.8 µM; 370,000 tested, 1.1% active; AID 652010, 2013;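 active = inhibition above the mean over all tested compounds plus 3 SD, cut at about 3.6% in these data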;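 also: 0% = DAX-1 cells with DMSO and 100% = cells lacking DAX-1 with DMSO; higher inhibition means more luminescence from relief of DAX-1 repression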
hgDAF12 agonist: H. glycines DAF-12 receptor agonists, primary screen, cell-based, luminescence, HEK293, GAL4 fusion, UAS-luciferase; Nuclear hormone receptor DAF-12 (Heterodera glycines), GAL4 fusion; HEK293 GAL4-hgDAF12 UAS-luciferase reporter, agonist luminescence; normalized to butyrate control; activation, % at 6.8 µM; 370,000 tested, 1.8% active; AID 687014, 2013;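 active = activation above a cutoff set at the mean of all screened compounds plus 3 SD, cut at about 10% in these data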;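 also: 0% = DMSO wells and 100% = sodium butyrate wells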
Active calls of the source: *; . = no result shown.

SMILES | ssDAF12 agonist | hcDAF-12 act | DAX1 inh-1 | SMARCA2 activ | DAX1 inh-2 | hgDAF12 agonist
COc1cccc(C(=O)N(c2ccc(C)cc2)C2C=CS(=O)(=O)C2)c1 (stereo unspecified) | -1 | -1 | 0 | 7.9* | -1 | -1
CCOC(=O)CC[C@H]1CC[C@]2(CCCN(C3CCCCC3)C2)O1 | -1 | -1 | . | -2 | 1 | 3
Cc1ccccc1NC(=O)OCCCN1C(=O)CCC12CCC(C)CC2 (stereo unspecified) | -1 | -2 | . | -3 | 2 | -1
COc1ccccc1Cc1c(-c2ccc(C#N)cc2)nc2ccc(Br)cn12 | -1 | 6.0* | . | 1 | 0 | 4
COc1c(Cl)cc(-c2noc(C)c2C(=O)NCc2ccc3c(c2)OCO3)cc1Cl | -1 | -1 | 4.3* | 1 | -1 | 1
CCN(CC)CCOC(=O)c1ccc(NC(=O)/C=C/c2cccs2)cc1 | -2 | 1 | 0 | -2 | 0 | -1
c1ccc2c(c1)oc1c(Nc3ccc(CN4CCOCC4)cc3)ncnc12 | 0 | 3 | 0 | 6 | 1 | 11*
CCC1CCc2c(sc(NC(=O)c3ccoc3C)c2C(N)=O)C1 (stereo unspecified) | -1 | 5.9* | -1 | 2 | -1 | 5
C/C(=N\NC(=O)c1ccn(C)n1)c1ccco1 | -1 | 3 | 1 | 4 | 1 | 6
O=C(c1cccc(F)c1F)N1CCCC(c2nc(-c3cccs3)no2)C1 (stereo unspecified) | -1 | -2 | . | 4 | 1 | 2
O=C(OCc1cn(Cc2ccc(F)c(F)c2)nn1)N1CCCC1 | 0 | 0 | . | 1 | 0 | -3
O=C1Nc2c(Cl)cc(Cl)cc2C12Nc1ccccc1S2 (stereo unspecified) | 1 | 3 | . | -4 | 1 | 6
CCNC(=O)OC[C@H]1O[C@H](C#Cc2ccc(C(C)(C)C)cc2)C=C[C@H]1O | -1 | -2 | . | -1 | 0 | -2
O=C(O)c1ccc(-c2nc3ccccc3[nH]2)cc1 | -1 | -2 | 0 | 0 | 0 | 1
CCOC(=O)N1CCN(C(=O)C[C@H]2C[C@@]3(C(=O)OC)C(=C[C@H](C4CCCC4)O[C@@H]3C)N(Cc3cccc4ccccc34)C2=O)CC1 | -1 | -2 | . | 0 | 0 | -3
O=C(Nc1ccccc1)c1cc([N+](=O)[O-])ccc1Cl | 0 | 5.8* | 0 | -2 | -1 | 0
O=c1c(-c2cccs2)nc2ccccc2n1C(c1ccccn1)c1nc2ccccc2[nH]1 (stereo unspecified) | 0 | 2 | . | 5 | 3 | 12*
CC(C)n1nnnc1C1c2ccccc2C(=O)N1Cc1cccc(F)c1 (stereo unspecified) | -1 | 2 | . | -5 | 3.8* | -1
Cc1cc(C(=O)Nc2ccc(F)cc2C)n(-c2ccccc2)n1 | -2 | -1 | 5.0* | -1 | 0 | 3
N#Cc1ccccc1N1CCN(S(=O)(=O)c2ccc3c(c2)CCC(=O)N3)CC1 | -1 | -1 | . | 0 | 0 | 3
CCOc1ccc2nc(NC(=O)Cn3[nH]c(=O)c4ccccc4c3=O)sc2c1 | -1 | 0 | 6.8* | 2 | 1 | 11*
CN(C)c1nc(Cl)nc(NCCOc2ccccc2)n1 | -1 | 0 | 4.3* | -3 | 0 | -2
O=C(c1cccs1)C1CCN(c2ncnc3sccc23)CC1 | -3 | -6 | . | . | . | -10
O=C(C1CCC1)N1CCc2cc(S(=O)(=O)N3CCCC3)ccc21 | -2 | 0 | . | -2 | -1 | -4
